These results are taken from ChEMBL document CHEMBL1961873, “Compounds: GSK PKIS; Assays: Nanosyn kinase panel” (2012).

For test [1], the target named is Serine/threonine-protein kinase MRCK alpha (Homo sapiens) (UniProt Q5VT25). The note with it: at 0.1 µM.
Test [2] has the same target. The conditions noted are these: at 1 µM.
Test [3] has as its target Serine/threonine-protein kinase MRCK beta (Homo sapiens) (UniProt Q9Y5S2). The conditions noted are these: at 0.1 µM.
The target is the same in test [4]. The note with it: at 1 µM.
Test [5] addresses Ribosomal protein S6 kinase alpha-5 (Homo sapiens) (UniProt O75582). The conditions noted are these: at 0.1 µM.
For test [6] the target is unchanged. The note with it: at 1 µM.
The target in test [7] is Ribosomal protein S6 kinase alpha-4 (Homo sapiens) (UniProt O75676). The conditions noted are these: at 0.1 µM.
For test [8] the target is unchanged. The conditions noted are these: at 1 µM.
The target in test [9] is Ribosomal protein S6 kinase beta-1 (Homo sapiens) (UniProt P23443). The note with it: at 0.1 µM.
Chain of Ribosomal protein S6 kinase beta-1 (Homo sapiens) (P23443 whole entry, looked up): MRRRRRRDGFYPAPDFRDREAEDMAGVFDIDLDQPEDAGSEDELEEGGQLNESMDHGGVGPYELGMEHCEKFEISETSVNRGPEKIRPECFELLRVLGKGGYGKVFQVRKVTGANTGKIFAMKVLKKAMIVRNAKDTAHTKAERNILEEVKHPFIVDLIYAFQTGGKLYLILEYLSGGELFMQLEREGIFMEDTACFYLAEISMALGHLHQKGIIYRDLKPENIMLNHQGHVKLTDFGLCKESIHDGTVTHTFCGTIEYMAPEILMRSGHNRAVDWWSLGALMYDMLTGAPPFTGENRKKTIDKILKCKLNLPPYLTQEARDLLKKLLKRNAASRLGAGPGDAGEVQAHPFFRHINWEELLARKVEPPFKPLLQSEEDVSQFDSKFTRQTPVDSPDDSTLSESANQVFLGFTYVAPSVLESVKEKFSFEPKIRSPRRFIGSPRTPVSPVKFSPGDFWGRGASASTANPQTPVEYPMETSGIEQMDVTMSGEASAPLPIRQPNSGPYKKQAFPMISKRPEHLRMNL
For test [10] the target is unchanged. The note with it: at 1 µM.
Test [11] addresses T1, 3-phosphoinositide-dependent protein kinase 1 (Homo sapiens) (UniProt O15530).
T1 sequence (whole entry): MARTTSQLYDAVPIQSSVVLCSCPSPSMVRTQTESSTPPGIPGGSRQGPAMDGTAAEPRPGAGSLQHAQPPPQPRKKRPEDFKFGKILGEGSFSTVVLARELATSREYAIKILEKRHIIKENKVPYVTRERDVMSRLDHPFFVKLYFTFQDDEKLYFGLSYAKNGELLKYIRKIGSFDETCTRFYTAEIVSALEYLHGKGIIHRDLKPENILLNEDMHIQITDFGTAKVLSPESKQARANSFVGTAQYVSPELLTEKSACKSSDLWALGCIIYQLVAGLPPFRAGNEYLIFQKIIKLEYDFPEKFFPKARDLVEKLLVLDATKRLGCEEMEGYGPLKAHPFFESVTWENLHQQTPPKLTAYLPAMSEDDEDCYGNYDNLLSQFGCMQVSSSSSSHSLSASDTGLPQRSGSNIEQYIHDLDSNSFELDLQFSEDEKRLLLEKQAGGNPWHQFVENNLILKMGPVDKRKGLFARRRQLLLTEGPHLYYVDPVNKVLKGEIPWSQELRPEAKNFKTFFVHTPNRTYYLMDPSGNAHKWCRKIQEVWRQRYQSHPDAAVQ
The conditions noted are these: at 0.1 µM.

In test [12] the target is cAMP-dependent protein kinase catalytic subunit alpha (Homo sapiens) (UniProt P17612). The conditions noted are these: at 0.1 µM.
Test [13] has the same target. The note with it: at 1 µM.
Test [14] has as its target Protein kinase C alpha type (Homo sapiens) (UniProt P17252). The conditions noted are these: at 0.1 µM.
The target is the same in test [15]. The note with it: at 1 µM.
For test [16], the target named is Protein kinase C beta type (Homo sapiens) (UniProt P05771). The conditions noted are these: at 0.1 µM.
Test [17] has the same target. The note with it: at 1 µM.
Test [18] addresses Protein kinase C eta type (Homo sapiens) (UniProt P24723). The note with it: at 0.1 µM.
Test [19] has the same target. The conditions noted are these: at 1 µM.
Test [20] deals with Protein kinase C gamma type (Homo sapiens) (UniProt P05129). The note with it: at 0.1 µM.

Chain of Serine/threonine-protein kinase MRCK beta (Homo sapiens) (Q9Y5S2 whole entry): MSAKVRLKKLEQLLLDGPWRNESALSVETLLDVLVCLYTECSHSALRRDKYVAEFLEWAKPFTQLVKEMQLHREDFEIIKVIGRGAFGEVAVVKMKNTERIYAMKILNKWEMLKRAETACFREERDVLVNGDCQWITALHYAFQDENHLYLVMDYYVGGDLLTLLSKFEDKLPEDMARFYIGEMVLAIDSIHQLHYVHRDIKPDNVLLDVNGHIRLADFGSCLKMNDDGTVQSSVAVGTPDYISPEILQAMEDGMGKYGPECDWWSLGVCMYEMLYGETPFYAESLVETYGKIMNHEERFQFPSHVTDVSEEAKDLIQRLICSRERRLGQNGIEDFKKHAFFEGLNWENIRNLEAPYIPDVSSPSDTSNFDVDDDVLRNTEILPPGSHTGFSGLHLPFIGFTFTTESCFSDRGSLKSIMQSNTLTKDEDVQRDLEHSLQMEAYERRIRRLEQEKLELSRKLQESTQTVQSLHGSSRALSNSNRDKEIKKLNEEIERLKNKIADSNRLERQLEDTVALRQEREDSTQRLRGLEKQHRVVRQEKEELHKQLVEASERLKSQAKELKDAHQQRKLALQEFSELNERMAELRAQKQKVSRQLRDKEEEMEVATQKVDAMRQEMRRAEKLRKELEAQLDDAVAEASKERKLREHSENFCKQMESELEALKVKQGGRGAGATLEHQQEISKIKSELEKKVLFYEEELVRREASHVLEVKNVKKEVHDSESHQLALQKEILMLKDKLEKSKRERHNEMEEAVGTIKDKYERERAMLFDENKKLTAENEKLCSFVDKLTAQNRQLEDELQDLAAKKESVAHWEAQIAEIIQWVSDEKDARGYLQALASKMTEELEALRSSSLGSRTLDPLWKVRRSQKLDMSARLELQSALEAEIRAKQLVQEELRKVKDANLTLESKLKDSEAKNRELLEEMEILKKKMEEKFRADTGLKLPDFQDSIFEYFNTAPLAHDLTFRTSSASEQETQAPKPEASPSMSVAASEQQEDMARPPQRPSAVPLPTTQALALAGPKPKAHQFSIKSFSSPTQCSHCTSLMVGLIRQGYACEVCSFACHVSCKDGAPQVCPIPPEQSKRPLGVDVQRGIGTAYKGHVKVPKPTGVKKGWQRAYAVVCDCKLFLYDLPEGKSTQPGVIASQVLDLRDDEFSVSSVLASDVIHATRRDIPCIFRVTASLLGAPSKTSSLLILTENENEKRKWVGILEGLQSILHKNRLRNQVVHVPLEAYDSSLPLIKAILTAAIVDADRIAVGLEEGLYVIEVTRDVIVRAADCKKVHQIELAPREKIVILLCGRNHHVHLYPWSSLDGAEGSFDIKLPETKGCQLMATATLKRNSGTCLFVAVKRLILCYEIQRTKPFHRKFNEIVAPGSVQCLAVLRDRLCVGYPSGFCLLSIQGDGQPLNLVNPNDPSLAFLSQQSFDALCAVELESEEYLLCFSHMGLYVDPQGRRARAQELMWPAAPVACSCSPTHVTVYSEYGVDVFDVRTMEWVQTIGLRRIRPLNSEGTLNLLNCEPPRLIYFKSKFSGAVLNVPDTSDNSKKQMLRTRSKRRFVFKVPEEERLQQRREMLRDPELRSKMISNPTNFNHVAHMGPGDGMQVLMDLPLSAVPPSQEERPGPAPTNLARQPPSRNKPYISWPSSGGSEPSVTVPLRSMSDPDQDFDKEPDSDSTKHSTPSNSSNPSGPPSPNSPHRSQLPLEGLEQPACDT
Chain of Serine/threonine-protein kinase MRCK alpha (Homo sapiens) (Q5VT25 whole entry): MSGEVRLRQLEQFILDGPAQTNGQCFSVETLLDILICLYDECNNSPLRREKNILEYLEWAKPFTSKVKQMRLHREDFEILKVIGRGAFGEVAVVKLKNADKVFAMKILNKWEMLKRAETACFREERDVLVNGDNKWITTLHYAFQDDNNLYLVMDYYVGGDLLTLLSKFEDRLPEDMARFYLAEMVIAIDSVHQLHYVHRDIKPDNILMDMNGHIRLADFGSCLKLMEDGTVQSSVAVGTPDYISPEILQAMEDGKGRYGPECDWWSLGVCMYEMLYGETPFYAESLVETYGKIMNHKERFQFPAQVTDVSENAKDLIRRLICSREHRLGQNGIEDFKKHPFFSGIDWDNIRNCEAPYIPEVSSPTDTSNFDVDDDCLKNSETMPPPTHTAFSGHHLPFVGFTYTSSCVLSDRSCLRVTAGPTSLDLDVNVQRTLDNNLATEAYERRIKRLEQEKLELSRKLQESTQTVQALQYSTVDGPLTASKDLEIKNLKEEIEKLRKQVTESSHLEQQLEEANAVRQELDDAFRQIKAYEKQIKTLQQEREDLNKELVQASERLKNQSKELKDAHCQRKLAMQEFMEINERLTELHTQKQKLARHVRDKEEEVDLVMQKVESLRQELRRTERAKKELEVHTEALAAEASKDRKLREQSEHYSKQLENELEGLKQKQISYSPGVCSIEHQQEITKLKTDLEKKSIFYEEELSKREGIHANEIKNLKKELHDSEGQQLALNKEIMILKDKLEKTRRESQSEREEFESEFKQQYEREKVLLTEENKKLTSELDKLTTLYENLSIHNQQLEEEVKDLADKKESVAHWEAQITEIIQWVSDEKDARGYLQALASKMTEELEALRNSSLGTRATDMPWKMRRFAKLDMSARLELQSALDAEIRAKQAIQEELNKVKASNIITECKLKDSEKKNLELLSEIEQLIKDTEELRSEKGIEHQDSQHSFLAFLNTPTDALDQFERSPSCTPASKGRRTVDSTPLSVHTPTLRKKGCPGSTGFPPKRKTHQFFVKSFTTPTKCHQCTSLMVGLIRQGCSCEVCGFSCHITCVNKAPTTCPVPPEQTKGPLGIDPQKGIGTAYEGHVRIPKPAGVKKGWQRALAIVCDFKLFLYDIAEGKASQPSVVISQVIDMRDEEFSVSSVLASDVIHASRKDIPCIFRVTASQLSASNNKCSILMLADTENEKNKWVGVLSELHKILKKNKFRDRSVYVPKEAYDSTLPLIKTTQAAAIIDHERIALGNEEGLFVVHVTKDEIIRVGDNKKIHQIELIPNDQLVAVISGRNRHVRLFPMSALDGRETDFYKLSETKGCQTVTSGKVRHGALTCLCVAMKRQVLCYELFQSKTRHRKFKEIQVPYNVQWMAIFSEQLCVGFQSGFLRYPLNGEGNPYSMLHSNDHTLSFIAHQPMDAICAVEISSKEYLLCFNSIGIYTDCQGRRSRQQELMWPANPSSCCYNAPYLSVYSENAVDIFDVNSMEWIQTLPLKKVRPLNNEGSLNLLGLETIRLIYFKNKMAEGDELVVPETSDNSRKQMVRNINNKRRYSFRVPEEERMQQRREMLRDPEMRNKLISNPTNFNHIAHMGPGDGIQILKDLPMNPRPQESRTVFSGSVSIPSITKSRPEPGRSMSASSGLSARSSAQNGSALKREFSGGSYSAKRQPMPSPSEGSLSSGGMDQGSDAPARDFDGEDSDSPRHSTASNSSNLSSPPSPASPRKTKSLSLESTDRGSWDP

On to `Nc1nc(-c2ccccn2)c(-c2ccc3ncccc3n2)s1`, for which the inhibition (commonly the relative decrease from the control value, in per cent) in test [1] was 0.29%; in [2], -0.21%; in [3], -1.45%; in test [4], 0.91%; in [5], 2.65%; in test [6] it was 4.51%. Further, the inhibition in [7] is 1.3%; in test [8], 3.24%; in test [9], 0.7%; in test [10], 1.17%; in [11], 1.75%; in [12] it was 1.32%. Moreover, the inhibition is 1.89% in test [13]; 1.07% in test [14]; 1.65% in test [15]; 0.07% in test [16]; 1.26% in test [17]; 5.03% in test [18]. In addition, the inhibition in test [19] is 2.77%; in [20], 1.52%.
As to `O=C1NC(=O)C(c2cccc(Cl)c2)=C1Nc1ccc(O)c(Cl)c1`, the inhibition in test [1] came to 0.28%; in test [2], 3.73%; in test [3], 1.27%; in [4] it was 2.02%; in test [5] it was 0.69%; in test [6], 2.04%. For the same compound, the inhibition in [7] stood at 0.07%; in [8] it was 3.61%; in test [9], 0.45%; in [10], 0.8%; in [11], 0.43%; in [12] it was 1.25%. Moreover, the inhibition in test [13] came out at 1.73%; in test [14] it was 3.2%; in test [15] it was 6.33%; in test [16] it was 0.44%; in test [17] it was 4.94%; in [18], 1.88%. For the same compound, the inhibition in test [19] is 2.97%; in test [20] it was -4.59%.
Take `CNC(=O)c1cncc(/C=C/c2c(Cl)cccc2Cl)c1`: the inhibition was determined as 4.22% in test [1]; 1.78% in [2]; 0.12% in test [3]; 0.52% in test [4]; 0.58% in test [5]; 1.1% in [6]. Further, the inhibition in test [7] was 2.15%; in [8], 3.75%; in test [9] it was 1.85%; in [10], 2.12%; in test [11], 0.01%; in test [12], -1.08%. The inhibition was -1.47% in [13]; -3.64% in [14]; -2.28% in test [15]; 0.07% in [16]; 0.23% in test [17]; 3.81% in [18]. Further, the figures for the inhibition in test [19] and in test [20] were 5.49% and 0.61%, respectively.
In the case of `O=C1NC(=O)C(c2ccccc2Cl)=C1Nc1cccc(O)c1`, the inhibition is 0.28% in test [1]; -0.35% in test [2]; 1.4% in [3]; 3.99% in test [4]; 2.66% in test [5]; 5.41% in test [6]. The inhibition in test [7] was found to be 1.39%; in test [8], 3.42%; in test [9], 1.47%; in [10], 0.61%; in test [11] it was 0.81%; in test [12], 1.52%. In addition, the inhibition came to 2.92% in test [13]; 0.83% in [14]; 3.41% in test [15]; 0.31% in test [16]; 5.5% in test [17]; 2.05% in [18]. For the same compound, the inhibition was 5.24% in test [19] and -3.81% in test [20].
Regarding `CCN1CCC(CC(=O)Nc2n[nH]c3nc(-c4cccs4)c(Br)cc23)CC1`, the inhibition was -1% in test [1]; -0.59% in test [2]; 0.24% in test [3]; 0.47% in test [4]; -2.28% in test [5]; 0.61% in test [6]. Moreover, the inhibition in test [7] was -2.08%; in test [8], -1.67%; in [9] it was -1.91%; in test [10], 0.59%; in [11], -2.02%; in test [12], -1.4%. Further, the inhibition is 1.75% in [13]; -0.16% in test [14]; 0.74% in test [15]; 2.07% in [16]; 1.35% in test [17]; -3.78% in [18]. For the same compound, the inhibition in test [19] is 0.16%; in test [20] it was -1.57%.
As to `Fc1cccc(COc2ccc(Nc3ncnc4sc(-c5cccs5)cc34)cc2Cl)c1`, the inhibition in test [1] is 1.75%; in [2], 2.49%; in test [3], 1.14%; in test [4] it was 1.28%; in [5], -5.35%; in test [6], -7.37%. The inhibition in test [7] was 1.59%; in test [8], 1.29%; in test [9] it was -0.02%; in test [10] it was 0.68%; in test [11], -0.7%; in test [12], 1.34%. Further, the inhibition was 1.04% in [13]; -0.17% in test [14]; 0.09% in [15]; -0.52% in [16]; -0.08% in test [17]; 1.43% in [18]. For the same compound, the inhibition was 1.98% in test [19] and -0.34% in test [20].
As for `CCCN1CCC=C(c2ccc(Nc3nc(Nc4ccccc4C(N)=O)c4cc[nH]c4n3)c(C)c2)C1`, the inhibition stood at 5.2% in test [1]; 9.75% in test [2]; 0.66% in test [3]; 4.44% in test [4]; 4.46% in test [5]; 6.4% in [6]. The inhibition in test [7] was 1.37%; in test [8], 5.28%; in test [9] it was 0.98%; in [10], 6.39%; in test [11], -0.1%; in [12], 2.92%. The inhibition in test [13] was 2.79%; in [14] it was 0.33%; in test [15], 6.13%; in test [16] it was -0.14%; in test [17], -0.64%; in test [18], 5.56%. For the same compound, the inhibition in test [19] is 4.73%; in [20] it was 3.41%.
On to `COc1cc(C=NNc2ncnc3c2cnn3-c2ccccc2)ccc1O`, for which the inhibition was 0.09% in test [1]; 3.38% in test [2]; 1.02% in [3]; 2.48% in test [4]; -3.81% in test [5]; -1.13% in test [6]. The inhibition is 1.6% in test [7]; 4.55% in test [8]; 2.72% in test [9]; 10.3% in [10]; 3.92% in test [11]; 1.37% in test [12]. Also, the inhibition was determined as 1.88% in test [13]; 0.49% in test [14]; 3.62% in test [15]; 1.19% in [16]; 4.02% in test [17]; 3.68% in test [18]. In addition, the results for the inhibition in test [19] and in test [20] were 0.52% and 1.8%, respectively.
`Fc1cccc(COc2ccc(Nc3ncnc4cc(-c5ccc[nH]5)sc34)cc2Cl)c1`: the inhibition was -0.43% in test [1]; -1.14% in test [2]; 0.61% in [3]; 0.75% in test [4]; 0.34% in test [5]; 0.11% in test [6]. Further, the inhibition in test [7] was 3.11%; in test [8], 4.08%; in test [9], 0.99%; in test [10], 1.05%; in [11], 1.86%; in test [12], -2.47%. The inhibition in test [13] is -0.52%; in [14], -3.29%; in [15], -1.9%; in [16] it was 1.37%; in test [17], 0.9%; in [18], 2.87%. Also, the inhibition in test [19] was determined as 4.5%; in test [20], 3.21%.
Regarding `NS(=O)(=O)c1cccc(-c2ccc3c(NC(=O)C4CC4)n[nH]c3c2)c1`, the inhibition is 0.11% in test [1]; -0.38% in test [2]; 0.03% in [3]; 2.23% in [4]; -0.03% in test [5]; 1.96% in [6]. For the same compound, the inhibition in test [7] is -0.84%; in test [8], 0.37%; in [9] it was -1.3%; in test [10], 0.07%; in [11], -1.98%; in test [12] it was -0.94%. The inhibition in test [13] is 0.85%; in [14], -0.24%; in [15], 0.92%; in test [16] it was -0.11%; in [17], 2.66%; in test [18], -2.13%. The results for the inhibition in [19] and in test [20] were -2.3% and -1.53%, respectively.
